PubChem BioAssay (NCATS)
Records with an inconclusive call do not appear. Where a call stands in place of a potency, no number is given. Unmarked numbers belong to inactive results. Activity calls are given as the source filed them. Unless noted, calls follow the shape of the dose curve; as a rule, active = well fitted curve in the direction sought with a large enough effect; inconclusive = small, poorly fitted or top-dose-only effect, or another doubt; inactive = no such curve, though single readings can be large; an effect the other way counts as inactive or inconclusive.

How the values were obtained:
[1] = qHTS to identify inhibitors of the type 1 interferon - major histocompatibility complex class I in skeletal muscle: primary screen against the NCATS Pharmaceutical Collection (AID 1347407);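 also: luminescence of HiBiT knocked into endogenous HLA-B as interferon-induced MHC class I level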
Summary of the method: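 Cells were seeded with 4 ng/ml IFN-beta, incubated 1 h, then dosed with compounds over eight 1:5 steps up to 46 uM final. After 24 h at 37 C, HiBiT lytic reagent was added and luminescence read after 10 min lysis in the dark.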

[2] = target: Protein phosphatase 1D (Homo sapiens) (UniProt O15297); test: RapidFire Mass Spectrometry qHTS Assay for Modulators of WT P53-Induced Phosphatase 1 (WIP1) (AID 1347424);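 also: amount of dephosphorylated VEPPL-S-QETFS peptide product formed by WIP1; series mostly up to about 63 µM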
Chain of Protein phosphatase 1D (Homo sapiens) (O15297 whole entry, looked up): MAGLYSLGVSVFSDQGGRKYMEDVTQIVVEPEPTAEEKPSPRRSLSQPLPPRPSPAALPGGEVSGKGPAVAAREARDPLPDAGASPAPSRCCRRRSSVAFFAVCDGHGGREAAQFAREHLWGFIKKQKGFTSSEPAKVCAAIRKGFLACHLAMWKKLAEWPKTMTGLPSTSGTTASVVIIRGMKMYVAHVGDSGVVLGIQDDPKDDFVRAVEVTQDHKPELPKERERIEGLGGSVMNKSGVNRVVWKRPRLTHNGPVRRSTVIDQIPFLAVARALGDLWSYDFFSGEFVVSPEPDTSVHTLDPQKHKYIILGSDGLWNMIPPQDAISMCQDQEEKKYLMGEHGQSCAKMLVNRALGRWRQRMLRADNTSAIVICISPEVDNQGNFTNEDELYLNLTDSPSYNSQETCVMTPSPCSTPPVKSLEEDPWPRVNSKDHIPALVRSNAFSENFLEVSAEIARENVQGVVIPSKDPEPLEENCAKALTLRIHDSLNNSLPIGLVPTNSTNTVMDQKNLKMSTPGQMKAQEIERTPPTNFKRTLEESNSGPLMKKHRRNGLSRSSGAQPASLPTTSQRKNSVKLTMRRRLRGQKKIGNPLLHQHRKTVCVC
Summary of the method: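 WIP1 (10 nM final) was preincubated 1 h at room temperature with compounds in Tris-HCl pH 7.5, 30 mM MgCl2, TCEP, EGTA, BSA; 2 uM VEPPL-pS-QETFS phosphopeptide was added for 5 min, quenched with formic acid, and dephosphorylated product quantified by RapidFire MS.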

[3] = target: Protein phosphatase 1D (Homo sapiens) (UniProt O15297); test: Rhodamine-PBP qHTS Assay for Modulators of WT P53-Induced Phosphatase 1 (WIP1) (AID 1347425)
Summary of the method: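 5 nM WIP1 + 10 uM Rh-PBP, 50 mM Tris pH 7.5, 30 mM MgCl2, 1 mM TCEP, 0.1 mM EGTA, BSA; cpds pinned, 1 hr RT; + 10 uM phosphopeptide; fluorescence 1-min reads x 11 min; delta = f1 - f0.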

[4] = Primary qHTS for inhibitors of La Crosse Virus (LACV) - induced cell death in SH-SY5Y cells (AID 1508616);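 also: top concentration of the series differs between compounds; higher means more rescue of cells from virus-induced death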
Summary of the method: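 SH-SY5Y cells (6000/well) plated 24 h, then given compounds by pin transfer and LACV at 0.01 MOI for 6 days at 37C. Viability measured by ATPLite luminescence, normalized to infected DMSO and uninfected DMSO.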

[5] = target: Calcium and integrin-binding protein 1 (Homo sapiens) (UniProt Q99828); test: Primary qHTS for Identification of Calcium Integrin Binding Protein 1 (CIB1) Competitor (AID 1508620);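 also: GST tagged CIB1 binding a fluorescein labelled alphaIIb integrin peptide tracer; top concentration of the series differs between compounds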
Chain of Calcium and integrin-binding protein 1 (Homo sapiens) (Q99828 whole entry, looked up): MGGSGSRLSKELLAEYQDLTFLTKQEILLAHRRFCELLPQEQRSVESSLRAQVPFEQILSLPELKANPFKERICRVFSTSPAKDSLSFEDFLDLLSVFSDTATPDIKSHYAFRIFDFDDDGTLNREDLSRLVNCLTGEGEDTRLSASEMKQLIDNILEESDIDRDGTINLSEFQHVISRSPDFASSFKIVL
Summary of the method: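 Fluorescence polarization competition: CIB1-GST (1 uM final) preincubated with compound 15 min at room temperature, then FITC-labeled alphaIIb peptide (100 nM final) added for another 15 min. Polarization read at Ex 480/Em 540.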

[6] = A High-Content qHTS Against Drug Library for the Identification of Small Molecules that Inhibit DYT1 Early Onset Primary Dystonia-Associated Cell Pathology (AID 1645839; calls by dose curve; also: series mostly up to about 46 µM)
Summary of the method: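 Readout: %pathology, the punctate EGFP-TorsinA distribution from imaging, as the primary channel and cell count as the toxicity counterscreen. HEK293 Flp-In cells expressing delE TorsinA were induced with tetracycline and treated with compound for 48 h.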

[7] = target: Cytochrome P450 2D6 (Homo sapiens) (UniProt P10635); test: Cytochrome P450 family 2 subfamily D member 6 (CYP2D6) small molecule antagonists: luciferase biochemical (cell-free) qHTS assay (AID 1645840; active = well fitted curve in the direction sought with a large enough effect in the repeat runs; an effect the other way counts as inactive or inconclusive; also: nearly all actives have a fitted effect of over 55% in size; also: potency is read from the fitted curve at half-maximal effect)
Chain of Cytochrome P450 2D6 (Homo sapiens) (P10635 whole entry, looked up): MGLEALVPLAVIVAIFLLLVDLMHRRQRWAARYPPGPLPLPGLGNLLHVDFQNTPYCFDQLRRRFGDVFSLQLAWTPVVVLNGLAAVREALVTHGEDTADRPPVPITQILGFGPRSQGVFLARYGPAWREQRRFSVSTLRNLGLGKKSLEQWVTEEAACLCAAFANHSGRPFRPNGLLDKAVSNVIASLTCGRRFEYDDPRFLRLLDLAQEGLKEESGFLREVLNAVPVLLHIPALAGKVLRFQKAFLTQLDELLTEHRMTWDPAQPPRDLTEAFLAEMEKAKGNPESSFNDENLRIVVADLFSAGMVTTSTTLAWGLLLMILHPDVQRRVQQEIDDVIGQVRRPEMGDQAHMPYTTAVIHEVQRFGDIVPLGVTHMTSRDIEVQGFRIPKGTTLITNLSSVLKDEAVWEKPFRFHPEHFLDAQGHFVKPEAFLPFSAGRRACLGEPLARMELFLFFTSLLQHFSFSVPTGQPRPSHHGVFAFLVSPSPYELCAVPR
Summary of the method: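 P450-Glo luminescent screen: recombinant CYP2D6 enzyme–proluciferin substrate mix preincubated with compound 10 min at room temperature, then NADPH regeneration added for 1 h at room temperature. Detection reagent added for 20 min; luciferin light read as relative luminescence units.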

[8] = target: Cytochrome P450 3A4 (Homo sapiens) (UniProt P08684); test: Cytochrome P450 family 3 subfamily A member 4 (CYP3A4) small molecule antagonists: luciferase qHTS assay (AID 1645841; active = well fitted curve in the direction sought with a large enough effect in the repeat runs; an effect the other way counts as inactive or inconclusive; also: nearly all actives have a fitted effect of over 45% in size)
Chain of Cytochrome P450 3A4 (Homo sapiens) (P08684 whole entry, looked up): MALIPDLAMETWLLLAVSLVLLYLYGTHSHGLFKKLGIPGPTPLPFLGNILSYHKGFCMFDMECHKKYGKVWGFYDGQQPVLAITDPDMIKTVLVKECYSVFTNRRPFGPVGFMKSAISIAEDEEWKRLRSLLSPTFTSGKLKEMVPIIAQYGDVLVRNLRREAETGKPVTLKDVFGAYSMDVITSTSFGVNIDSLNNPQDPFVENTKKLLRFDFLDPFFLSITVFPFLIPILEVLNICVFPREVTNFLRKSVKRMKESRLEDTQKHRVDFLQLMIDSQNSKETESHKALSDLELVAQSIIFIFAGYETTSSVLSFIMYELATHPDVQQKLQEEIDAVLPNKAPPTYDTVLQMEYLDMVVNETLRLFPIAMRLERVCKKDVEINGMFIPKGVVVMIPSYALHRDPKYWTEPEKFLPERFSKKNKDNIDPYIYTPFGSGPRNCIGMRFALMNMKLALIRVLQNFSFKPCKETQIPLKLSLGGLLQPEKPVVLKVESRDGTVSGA
Summary of the method: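 P450-Glo CYP3A4 enzyme with proluciferin substrate was preincubated with DMSO-dissolved compounds for 10 min at room temperature. NADPH regeneration solution started a 1 h reaction. Detection reagent stopped it, and luminescence was read after 20 min.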

[9] = target: Cytochrome P450 2C9 (Homo sapiens) (UniProt P11712); test: Cytochrome P450 family 2 subfamily C member 9 (CYP2C9) small molecule antagonists: luciferase biochemical (cell-free) qHTS assay (AID 1645842; active = well fitted curve in the direction sought with a large enough effect in the repeat runs; an effect the other way counts as inactive or inconclusive; also: nearly all actives have a fitted effect of over 55% in size; also: potency is read from the fitted curve at half-maximal effect)
Chain of Cytochrome P450 2C9 (Homo sapiens) (P11712 whole entry, looked up): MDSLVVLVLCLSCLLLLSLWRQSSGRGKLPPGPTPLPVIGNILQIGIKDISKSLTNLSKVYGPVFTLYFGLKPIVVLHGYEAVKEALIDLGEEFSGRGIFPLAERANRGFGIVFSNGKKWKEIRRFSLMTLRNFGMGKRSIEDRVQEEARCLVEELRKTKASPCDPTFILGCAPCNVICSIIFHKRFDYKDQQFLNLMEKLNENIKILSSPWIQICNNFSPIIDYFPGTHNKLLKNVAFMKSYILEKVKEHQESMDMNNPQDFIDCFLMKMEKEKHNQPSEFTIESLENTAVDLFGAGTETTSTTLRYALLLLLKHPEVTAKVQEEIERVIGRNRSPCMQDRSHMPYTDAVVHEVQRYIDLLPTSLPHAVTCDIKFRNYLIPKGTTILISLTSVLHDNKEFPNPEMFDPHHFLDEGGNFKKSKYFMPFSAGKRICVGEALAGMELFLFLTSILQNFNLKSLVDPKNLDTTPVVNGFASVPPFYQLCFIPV
Summary of the method: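 Luminescence, after 20 min with luciferin detection reagent, reflected CYP2C9 turnover during a 1 h NADPH-driven reaction at 37C. Enzyme-substrate mix contained 0.4% bovine serum albumin and was preincubated with compound 10 min at room temperature.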

[10] = Primary qHTS for small molecule stabilizers of the endoplasmic reticulum resident proteome: Secreted ER Calcium Modulated Protein (SERCaMP) assay (AID 1508630)
Summary of the method: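 GLuc-SERCaMP-expressing SH-SY5Y cells, pretreated 16 h with compound, are challenged with thapsigargin to empty ER calcium stores; after 4 h, coelenterazine is added directly to the medium and luminescence is imaged.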

SMILES	Potency [1]	Potency [2]	outcome [3]	outcome [4]	Potency [5]	Potency [6]	Potency [7]	Potency [8]	Potency [9]	Potency [10]
C[C@H]1NCc2cc(-c3ccc4c(=O)c(C(=O)O)cn(C5CC5)c4c3OC(F)F)ccc21	inactive	inactive	inactive	inactive	inactive	inactive	inactive			
CCOC(=O)c1ccc(OCCN2C[C@H](O)[C@@H](O)[C@H](O)[C@H]2CO)cc1	inactive	inactive	inactive	inactive	inactive	inactive	inactive	inactive	inactive	
CCCC(=O)O[C@]1(C(=O)CCl)[C@@H](C)C[C@H]2[C@@H]3CCC4=CC(=O)C=C[C@]4(C)[C@@]3(F)C(=O)C[C@@]21C	inactive	inactive	inactive	inactive	inactive	inactive				
CO/N=C(\C(=O)O)c1csc(NC(=O)CCl)n1	inactive	inactive	inactive	inactive	inactive	inactive	inactive		inactive	
CSCC[C@H](NC(=O)[C@H](Cc1c[nH]c2ccccc12)NC(=O)CCNC(=O)OC(C)(C)C)C(=O)N[C@@H](CC(=O)O)C(=O)N[C@@H](Cc1ccccc1)C(N)=O	inactive	inactive	inactive	inactive	inactive	inactive				
CC(=O)N(CC(O)CO)c1c(I)c(C(=O)NCCO)c(I)c(C(=O)NCC(O)CO)c1I (stereo not given)	inactive	inactive	inactive	inactive	inactive	inactive	inactive	inactive	inactive	
CCOC(=O)C(=O)CCCCCCl	inactive	inactive	inactive	inactive	inactive				24.2 µM (active)	inactive
Nc1nnnn1-c1ccccc1	inactive	inactive	inactive	inactive	inactive	inactive	inactive			
N#CC1(c2ccc(F)cc2)CCC(=O)CC1	inactive	inactive	inactive	inactive	inactive	inactive	inactive		inactive	
N=C(N)c1ccc(OCCCOc2ccc(C(=N)N)cc2)cc1	inactive	inactive	inactive	inactive	inactive	inactive	inactive	inactive		
CCOC(=O)c1cc(=O)c2c(OCC(COc3cccc4oc(C(=O)OCC)cc(=O)c34)OC(=O)[C@@H](N)CCCCN)cccc2o1	inactive	inactive	inactive	inactive	inactive	inactive				
Cc1[nH]cnc1-c1ccc(Cl)cc1	inactive	inactive	inactive	inactive	inactive	inactive	17.4 µM (active)			
C#Cc1ccc(-c2ccccc2F)cc1	inactive	inactive	inactive	inactive	inactive	inactive	15.1 µM (active)		12 µM (active)	
C1N2CN3CN1CN(C2)C3	inactive	inactive	inactive	inactive	inactive	inactive	inactive		inactive	
CN1C(=O)c2ccccc2C1=O	inactive	inactive	inactive	inactive	inactive	inactive	inactive			
Nc1ncnc2c1ncn2Cc1c(F)cccc1Cl	inactive	inactive	inactive	inactive	inactive	inactive	inactive		inactive	
Cn1cc(S(C)=O)c(=O)c2ccc(F)cc21 (stereo not given)	inactive	inactive	inactive	inactive	inactive		inactive		inactive	
COC(=O)c1cc(Cl)c(NC(C)=O)cc1OC	inactive	inactive	inactive	inactive	inactive		inactive		inactive	
CCCCC/C=C\C/C=C\CCCCCCCC(=O)NC(C)c1ccccc1 (stereo not given)	inactive	inactive	inactive	inactive	inactive		3.89 µM (active)			
CN(C)CCOC(c1ccccc1)c1ccc(Br)cc1 (stereo not given)	inactive	inactive	inactive	inactive	inactive		0.275 µM (active)		inactive	
c1ccc2occc2c1	inactive	inactive	inactive	inactive	inactive	inactive			inactive	
COc1cc2nc(Cl)nc(N)c2cc1OC	inactive	inactive	inactive	inactive	inactive	inactive	inactive		inactive	
COc1ccc(/C(C)=C/C(=O)O)c(OC)c1	inactive	inactive	inactive	inactive	inactive	inactive	inactive		inactive	
Cc1coc2ccccc2c1=O	inactive	inactive	inactive	inactive	inactive	inactive	inactive		inactive	
CC(C)C(C)(C)C(C)(C)C(C)(C)S	inactive	inactive	inactive	inactive		inactive	inactive			
O=C(CCC1CCN(Cc2ccccc2)CC1)c1ccc2c(c1)NCCCC2	inactive	inactive	inactive	inactive	inactive		9.77 µM (active)		inactive	
